From PubChem BioAssay (Tox21)
Inconclusive results are not listed. The source made the active and inactive calls. Unless noted, calls come from the whole dose curve; as a rule, active = well fitted curve in the direction sought with a large enough effect in the repeat runs; inconclusive = weak or mixed curves; inactive = no such curve, though single readings can be large; an effect the other way counts as inactive or inconclusive.

What was measured:
[1] = qHTS assay to identify small molecule antagonists of the thyroid receptor (TR) signaling pathway (AID 743065); note: nearly all actives have a fitted effect of over 55% in size; note: potency is the fitted concentration of half-maximal effect; for activity, negative = inhibition: series mostly up to about 70 µM
Method in brief: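 GH3.TRE-Luc rat pituitary cells carrying two TR response elements driving luciferase were plated for 4 h, given compound plus 1 nM T3 (final), and incubated 23.5 h at 37 C. ONE-Glo luminescence measured reporter inhibition; CellTiter-Fluor fluorescence tracked cytotoxicity.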

[2] = tested on: thyroid hormone receptor (rat, GH3 cells); assay: qHTS assay to identify small molecule agonists of the thyroid receptor (TR) signaling pathway (AID 743066; calls by dose curve; note: potency is the fitted concentration of half-maximal effect)
[3] = qHTS assay to identify small molecule antagonists of the estrogen receptor alpha (ER-alpha) signaling pathway - cell viability counter screen (AID 743074; calls by dose curve;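 note: HEK293 cells carrying ER-alpha-UAS-bla reporter stimulated with 17beta-estradiol; nearly all actives have a fitted effect of over 45% in size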)
[4] = qHTS assay to identify small molecule antagonists of the estrogen receptor alpha (ER-alpha) signaling pathway using the BG1 cell line - cell viability counter screen (AID 743081);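 note: compound given together with 17beta-estradiol as the ER stimulus; series mostly up to about 70 µM; nearly all actives have a fitted effect of over 45% in size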
[5] = target: Aromatase (Homo sapiens) (UniProt P11511); assay: qHTS assay to identify aromatase inhibitors (AID 743083); note: series mostly up to about 70 µM; nearly all actives have a fitted effect of over 55% in size
Sequence of Aromatase (Homo sapiens) (P11511 whole entry, looked up): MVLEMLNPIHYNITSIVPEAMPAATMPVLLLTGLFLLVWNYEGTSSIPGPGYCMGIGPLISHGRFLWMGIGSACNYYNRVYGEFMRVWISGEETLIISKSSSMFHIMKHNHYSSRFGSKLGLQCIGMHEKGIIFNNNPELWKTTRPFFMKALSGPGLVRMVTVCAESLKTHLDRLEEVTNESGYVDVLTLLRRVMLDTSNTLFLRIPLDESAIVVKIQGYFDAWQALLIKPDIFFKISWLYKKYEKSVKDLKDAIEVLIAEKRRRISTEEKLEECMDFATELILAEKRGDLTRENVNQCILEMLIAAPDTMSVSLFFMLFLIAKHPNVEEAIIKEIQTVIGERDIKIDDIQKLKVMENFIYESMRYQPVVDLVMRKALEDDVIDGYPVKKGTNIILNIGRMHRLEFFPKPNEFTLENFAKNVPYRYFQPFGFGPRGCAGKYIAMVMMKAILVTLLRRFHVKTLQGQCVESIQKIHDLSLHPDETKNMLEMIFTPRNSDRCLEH

[6] = qHTS assay to identify aromatase inhibitors - cell viability counter screen (AID 743084);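 note: cells stimulated with testosterone during compound exposure; nearly all actives have a fitted effect of over 55% in size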
[7] = target: Estrogen receptor (Homo sapiens) (UniProt P03372); assay: qHTS assay to identify small molecule antagonists of the estrogen receptor alpha (ER-alpha) signaling pathway (AID 743069; active = well fitted curve in the direction sought with a large enough effect in the signal ratio in the repeat runs, not every such curve was filed as active; the % refers to the signal ratio)
Sequence of Estrogen receptor (Homo sapiens) (P03372 whole entry, looked up): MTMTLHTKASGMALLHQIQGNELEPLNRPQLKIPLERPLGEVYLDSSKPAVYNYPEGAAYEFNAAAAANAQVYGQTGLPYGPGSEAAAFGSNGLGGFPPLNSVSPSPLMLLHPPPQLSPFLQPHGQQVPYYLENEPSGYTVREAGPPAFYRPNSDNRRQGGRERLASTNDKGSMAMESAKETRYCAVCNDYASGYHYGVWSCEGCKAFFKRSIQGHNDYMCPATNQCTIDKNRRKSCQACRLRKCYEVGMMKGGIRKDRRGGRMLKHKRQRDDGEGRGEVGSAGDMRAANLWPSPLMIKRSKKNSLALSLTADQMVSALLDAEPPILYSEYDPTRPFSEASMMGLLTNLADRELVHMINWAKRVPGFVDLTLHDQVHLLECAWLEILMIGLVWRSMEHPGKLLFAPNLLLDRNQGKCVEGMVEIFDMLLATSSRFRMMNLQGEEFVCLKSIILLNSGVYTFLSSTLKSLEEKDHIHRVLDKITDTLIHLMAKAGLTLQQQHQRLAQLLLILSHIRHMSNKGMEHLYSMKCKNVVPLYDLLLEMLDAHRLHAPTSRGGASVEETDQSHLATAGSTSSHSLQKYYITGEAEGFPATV
Method in brief: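 Estradiol-stimulated ER-alpha-UAS-bla HEK293 cells, 18 hr compound exposure at 37C. LiveBLAzer B/G substrate, 2 hr RT, fluorescence read.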

[8] = target: Estrogen receptor (Homo sapiens) (UniProt P03372); assay: qHTS assay to identify small molecule agonists of the estrogen receptor alpha (ER-alpha) signaling pathway (AID 743075; calls by dose curve;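 note: HEK293 GripTite cells with ER-alpha and UAS-driven beta-lactamase reporter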)
[9] = target: Estrogen receptor (Homo sapiens) (UniProt P03372); assay: qHTS assay to identify small molecule agonists of the estrogen receptor alpha (ER-alpha) signaling pathway using the BG1 cell line (AID 743079); note: nearly all actives have a fitted effect of over 20% in size; note: potency is the fitted concentration of half-maximal effect
[10] = qHTS assay to identify small molecule antagonists of the estrogen receptor alpha (ER-alpha) signaling pathway using the BG1 cell line (AID 743080; calls by dose curve; note: series mostly up to about 70 µM; nearly all actives have a fitted effect of over 25% in size)
Method in brief: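 Antagonist mode: compounds in DMSO were pinned onto BG1-Luc-4E2 cells alongside 17beta-estradiol agonist, incubated 21.5 h, and ERE-driven luciferase measured with ONE-Glo. Cytotoxicity was multiplexed using CellTiter-Fluor fluorescence.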
% is set by controls: 0 for no effect and ±100 for the full control effect.

CC(=O)OCCCc1ccccc1
inactive: Potency [1] | Potency [2] | Potency [3] | outcome [4] | outcome [5] | Potency [6]

C=C(C)C(=O)OC1CC(C)CC(C)(C)C1 (stereo unspecified)
inactive: Potency [1] | Potency [2] | Potency [3] | outcome [4] | outcome [5] | Potency [6]

CN(C1CCCCC1)S(=O)(=O)c1ccccc1N
inactive: Potency [1] | Potency [2] | Potency [3] | outcome [4] | outcome [5] | Potency [6]

NC(Cc1c[nH]c2ccccc12)C(=O)O (stereo unspecified)
inactive: Potency [1] | Potency [2] | Potency [3] | outcome [4] | outcome [5] | Potency [6]

CCOc1ccc(NC(=O)OC(C)C)cc1OCC
inactive: Potency [1] | Potency [2] | Potency [3] | outcome [4] | outcome [5] | Potency [6]

NS(=O)(=O)c1cc2c(cc1Cl)NC(C(Cl)Cl)NS2(=O)=O (stereo unspecified)
inactive: Potency [1] | Potency [2] | Potency [3] | outcome [4] | outcome [5] | Potency [6]

Cn1c(=O)c2c(ncn2CC2OCCO2)n(C)c1=O
inactive: Potency [1] | Potency [2] | Potency [3] | outcome [4] | outcome [5] | Potency [6]

O=CO
inactive: activity, negative = inhibition [1] -3.91% [at 8.44 µM] | activation [2] 0.246% [at 8.08 µM] | activity, negative = cytotoxicity [3] 6.52% [at 6.72 µM] | activity change, negative = cytotoxicity [4] 0.807% [at 8.47 µM] | activity, negative = inhibition [5] 10.9% [at 8.47 µM] | activity change, negative = cytotoxicity [6] -4.37% [at 8.47 µM]

C=CCOc1cc(Cl)ccc1C(=O)NCCN(CC)CC
inactive: Potency [2] | Potency [3] | outcome [4] | outcome [5] | Potency [6]
active: Potency [1] 13.3 µM

CCCCCCCCCCCCCCCC(=O)NCCO
inactive: Potency [1] | Potency [2] | Potency [3] | outcome [4] | outcome [5] | Potency [6]

C=C(C)C(=O)OCCCCCCOC(=O)C(=C)C
inactive: Potency [1] | Potency [2] | Potency [3] | outcome [4] | Potency [6]

Cc1ncc([N+](=O)[O-])n1CC(O)CCl (stereo unspecified)
inactive: Potency [1] | Potency [2] | Potency [3] | outcome [4] | outcome [5] | Potency [6]

CN(C)CCCNCCC#N
inactive: Potency [1] | Potency [2] | Potency [3] | outcome [4] | outcome [5] | Potency [6]

NS(=O)(=O)c1cc2c(cc1Cl)NC(CC1CCCC1)NS2(=O)=O (stereo unspecified)
inactive: Potency [1] | Potency [2] | Potency [3] | outcome [4] | outcome [5] | Potency [6]

O=c1[nH]c(=O)c2ccccc2o1
inactive: Potency [1] | Potency [2] | Potency [3] | outcome [4] | outcome [5] | Potency [6]

SCCSCCS
inactive: Potency [1] | Potency [2] | Potency [3] | outcome [4] | outcome [5] | Potency [6]

CC1(N)CCC(C(C)(C)N)CC1 (stereo unspecified)
inactive: Potency [1] | Potency [2] | Potency [3] | outcome [4] | outcome [5] | Potency [6]

CCCCC(CC)C(=O)OC(C)C (stereo unspecified)
inactive: Potency [1] | Potency [2] | Potency [3] | outcome [4] | outcome [5] | Potency [6]

C=C[C@@H](C)CCC=C(C)C
inactive: Potency [1] | Potency [2] | Potency [3] | outcome [4] | outcome [5] | Potency [6]

Cc1ccc(S(=O)(=O)NC(=O)NC2CCCCCCC2)cc1
inactive: Potency [1] | Potency [2] | Potency [3] | outcome [4] | outcome [5] | Potency [6]

CCOC(=O)OCC/C(SC(=O)OCC)=C(\C)N(C=O)Cc1cnc(C)nc1N
inactive: Potency [1] | Potency [2] | outcome [5] | Potency [6]

O=S1(=O)CCCC1
inactive: Potency [2] | Potency [7] | Potency [3] | Potency [8] | Potency [9] | outcome [10] | outcome [4] | outcome [5] | Potency [6]

O=C(O)c1c(Cl)ccc(Cl)c1Cl
inactive: Potency [1] | Potency [7] | Potency [3] | Potency [8] | Potency [9] | outcome [10] | outcome [4] | outcome [5] | Potency [6]

CCCCCC(=O)OCC
inactive: Potency [2] | Potency [7] | Potency [3] | Potency [8] | Potency [9] | outcome [10] | outcome [4] | outcome [5] | Potency [6]

O=C(O)/C=C/c1ccccc1
inactive: Potency [2] | Potency [7] | Potency [3] | Potency [8] | Potency [9] | outcome [10] | outcome [4] | outcome [5] | Potency [6]

CO[Si](CCCCl)(OC)OC
inactive: Potency [2] | Potency [7] | Potency [3] | Potency [8] | Potency [9] | outcome [10] | outcome [4] | outcome [5] | Potency [6]

CC1CCC(C(C)(C)S)C(=O)C1 (stereo unspecified)
inactive: Potency [2] | Potency [7] | Potency [3] | Potency [8] | Potency [9] | outcome [10] | outcome [4] | outcome [5] | Potency [6]

O=C(CN1CCN(Cc2ccc3c(c2)OCO3)CC1)N1c2ccccc2Sc2ccccc21
inactive: Potency [3] | outcome [4] | outcome [5] | Potency [6]
active: Potency [1] 26.6 µM

CCc1nccnc1C
inactive: Potency [2] | Potency [7] | Potency [3] | Potency [8] | Potency [9] | outcome [10] | outcome [4] | outcome [5] | Potency [6]

COc1cc2c(Nc3ccc(Br)cc3F)ncnc2cc1OCC1CCN(C)CC1
inactive: Potency [7] | Potency [9] | outcome [5] | Potency [6]
active: Potency [1] 5.31 µM

C=C(C)C(=O)OC
inactive: Potency [1] | Potency [2] | outcome [4] | outcome [5] | Potency [6]

O=C(O)Cc1cccc(-c2cc(CCCCCCc3ccc(O[C@H]4O[C@H](CO)[C@@H](O)[C@H](O)[C@@H]4O)c(-c4cccc(CC(=O)O)c4)c3)ccc2O[C@H]2O[C@H](CO)[C@@H](O)[C@H](O)[C@@H]2O)c1
inactive: Potency [1] | Potency [2] | outcome [4] | outcome [5] | Potency [6]

Cc1ccc2c(c1)c1c3n2CCNC3CCC1 (stereo unspecified)
inactive: Potency [3] | outcome [4] | outcome [5] | Potency [6]
active: Potency [1] 23.7 µM

COc1ccc(/C=N/NC(=O)c2ccncc2)cc1OC
inactive: Potency [2] | Potency [7] | Potency [3] | Potency [8] | Potency [9] | outcome [10] | outcome [4] | outcome [5] | Potency [6]

CCCCCCCCCCC
inactive: Potency [7] | Potency [3] | Potency [8] | Potency [9] | outcome [10] | outcome [4] | outcome [5] | Potency [6]
active: Potency [2] 54.5 µM

CCCCOC(=O)C(=O)OCCCC
inactive: Potency [1] | Potency [2] | outcome [4] | outcome [5] | Potency [6]

CO/N=C(/C(=O)N[C@@H]1C(=O)N2C(C(=O)O)=C(Cn3nnc(C)n3)CS[C@H]12)c1csc(N)n1
inactive: Potency [1] | Potency [2] | outcome [4]

Nc1cc(C(=O)O)ccc1Cl
inactive: Potency [2] | Potency [7] | Potency [3] | Potency [8] | Potency [9] | outcome [10] | outcome [4] | outcome [5] | Potency [6]

CCC1COC(=O)O1 (stereo unspecified)
inactive: Potency [2] | Potency [7] | Potency [3] | Potency [8] | Potency [9] | outcome [10] | outcome [4] | outcome [5] | Potency [6]

CC(C)C(=O)c1ccccc1
inactive: Potency [2] | Potency [7] | Potency [3] | Potency [8] | Potency [9] | outcome [10] | outcome [4] | outcome [5] | Potency [6]

NC(=O)NC(=O)Cc1ccccc1
active: Potency [9] 33.5 µM
inactive: Potency [2] | Potency [7] | Potency [3] | Potency [8] | outcome [10] | outcome [4] | outcome [5] | Potency [6]

Cc1c(C(C)C)c(=O)n(-c2ccccc2)n1C
inactive: Potency [2] | Potency [7] | Potency [3] | Potency [8] | Potency [9] | outcome [10] | outcome [4] | outcome [5] | Potency [6]

Cc1cc(C)cc([N+](=O)[O-])c1
inactive: Potency [2] | Potency [7] | Potency [3] | Potency [8] | Potency [9] | outcome [10] | outcome [4] | outcome [5] | Potency [6]

C[CH2][Ge]([Cl])([CH2]C)[CH2]C
inactive: Potency [1] | Potency [2] | outcome [4] | outcome [5] | Potency [6]
